Source: PubChem BioAssay (National Center for Advancing Translational Sciences (NCATS))
TDP1 inh: qHTS Assay for Inhibitors of Tyrosyl-DNA Phosphodiesterase (TDP1). hit rate 0.28% among 350,000. AID 485290, 2010. recombinant TDP1, AlphaScreen DNA substrate cleavage. Tyrosyl-DNA phosphodiesterase 1 (Homo sapiens), Q9NUW8. Potency, µM (highest dose often 130 µM), for the others: at the highest dose activity change, negative = inhibition, usual class: inhibitors; note: potency is the fitted concentration of half-maximal effect; nearly all actives have a fitted effect of over 40% in size
Target sequence (Q9NUW8 whole entry, looked up): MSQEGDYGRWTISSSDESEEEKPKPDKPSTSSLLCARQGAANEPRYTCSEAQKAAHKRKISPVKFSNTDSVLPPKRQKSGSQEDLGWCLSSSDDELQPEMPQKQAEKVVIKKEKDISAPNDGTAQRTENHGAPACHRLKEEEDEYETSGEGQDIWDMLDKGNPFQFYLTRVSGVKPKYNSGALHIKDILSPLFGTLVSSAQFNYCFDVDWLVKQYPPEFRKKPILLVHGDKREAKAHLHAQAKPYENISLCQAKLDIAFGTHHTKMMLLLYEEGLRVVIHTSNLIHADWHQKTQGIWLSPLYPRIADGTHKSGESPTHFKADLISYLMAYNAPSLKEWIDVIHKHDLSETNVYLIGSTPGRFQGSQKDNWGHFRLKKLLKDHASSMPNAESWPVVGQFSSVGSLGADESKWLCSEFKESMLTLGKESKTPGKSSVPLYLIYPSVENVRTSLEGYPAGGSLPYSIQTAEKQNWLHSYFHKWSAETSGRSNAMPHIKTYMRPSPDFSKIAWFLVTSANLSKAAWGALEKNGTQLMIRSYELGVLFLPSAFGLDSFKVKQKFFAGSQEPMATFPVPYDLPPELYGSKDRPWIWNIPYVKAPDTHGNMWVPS
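Recombinant E. coli-expressed Tdp1 (1 nM) preincubated with compound 15 min at RT, then 5'-biotin/3'-phosphotyrosine-FITC DNA substrate (15 nM) added for 5 min. AlphaScreen beads (10 ug/ml) added, 10 min RT; tyrosine-FITC cleavage read as signal loss.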
DT40 TDP1 CPT: qHTS for Inhibitors of human tyrosyl-DNA phosphodiesterase 1 (TDP1): qHTS in cells in presence of CPT; chicken DT40 Tdp1-/-;hTDP1 cells + 20 nM CPT, ATP luminescence, 48 h; Potency, µM (series often up to 46.2 µM), inactives show top-dose activity change, negative = growth inhibition, usual class: inhibitors; hit rate 12% among 420,000; AID 686979, 2013; note: potency is the fitted concentration of half-maximal effect; nearly all actives have a fitted effect of over 55% in size
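Cell growth measured by CellTiter-Glo luminescence after a minimum 48 h, 37 C compound exposure with 20 nM CPT in Tdp1-knockout DT40 cells stably expressing hTDP1, seeded 400/well; qHTS titration format.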
TDP1 cell noCPT: qHTS for Inhibitors of human tyrosyl-DNA phosphodiesterase 1 (TDP1): qHTS in cells in absence of CPT | DT40 Tdp1-/- hTDP1 cells, no CPT, ATP luminescence, 48 h | Potency, µM (highest dose often 46.2 µM), for inactives: at the highest dose activity change, negative = growth inhibition, usual class: inhibitors | hit rate 15% among 420,000 | AID 686978, 2013; note: potency is the fitted concentration of half-maximal effect; nearly all actives have a fitted effect of over 55% in size
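No-CPT arm: Tdp1-/-;hTDP1 DT40 cells (400/well) plus compounds, incubated ≥48 hr at 37 °C. Readout CellTiter-Glo luminescence.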
IL-1B inflam inh: qHTS for Inhibitors of Inflammasome Signaling: IL-1-beta AlphaLISA Primary Screen. THP-1 LPS/ATP IL-1B secretion, AlphaLISA, 16 h; hits give low values. activity change, % at 57.5 µM. hit rate 4.7% among 360,000. AID 743279, 2014; in the data active = activity change below about -50%; inconclusive = mostly about -30% to -49%
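Secreted IL-1B measured by AlphaLISA bead assay after 16 h compound exposure of THP-1 cells; compounds (final up to 57.5 uM) added 1 h before LPS (250 ng/mL) and ATP (1.25 mM) stimulation; lower signal means less secretion.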
Six1-Eya2 inh: qHTS Assay for Inhibitors of the Six1/Eya2 Interaction | AlphaScreen GST-Six1/His-Eya2 binding, biochemical; hits give low values | Homeobox protein SIX1 (Homo sapiens) + Protein phosphatase EYA2 (Homo sapiens), … | hit rate 0.56% among 360,000 | activity change, % (no concentration beside the values); in the data active = activity change below about -65%; inconclusive = mostly about -30% to -63%
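Homogeneous AlphaScreen proximity assay pairing GST-Six1 with His-tagged Eya2 (added as 5X mix: 250 nM and 500 nM) in 50 mM Tris pH 8.0, 300 mM NaCl, 1 mM TCEP. Glutathione donor and nickel acceptor beads; 1 h, 37 °C, dark.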
CtBP-E1A blk: qHTS Assay for Inhibitors of the CtBP/E1A Interaction | CtBP / adenovirus E1A interaction (AlphaScreen) | activity change, % (test concentration not listed) | AID 651724, 2012 | AlphaScreen GST-E1A/His-CtBP binding, 1536-well; hits give low values | hit rate 0.49% among 340,000; in the data active = activity change below about -65%; inconclusive = mostly about -30% to -63%
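Homogeneous bead-based format: GST-tagged E1A captured on glutathione donor beads, His-tagged CtBP on nickel acceptor beads; compounds precede bead addition by 2 h at 37 °C.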
* = called active by the depositor; i = inactive; ? = inconclusive; nt = not tested or not shown; [ ] = remark or other dose. Sampled rows, rich in hits. Any-hit rate of the full collection: about 18%. Unless noted, calls come from the whole dose curve; as a rule, active = well fitted curve in the direction sought with a large enough effect; inconclusive = small, poorly fitted or top-dose-only effect, or another doubt; inactive = no such curve, though single readings can be large; an effect the other way counts as inactive or inconclusive. % is set by controls: 0 for no effect and ±100 for the full control effect.

SMILES	TDP1 inh	DT40 TDP1 CPT	TDP1 cell noCPT	IL-1B inflam inh	Six1-Eya2 inh	CtBP-E1A blk
CCCCCNS(=O)(=O)c1ccc(N2CCCCS2(=O)=O)cc1	-1%	16µM*	18µM*	nt	nt	nt
COc1ccc(CNC(=O)CCSc2nc(-c3ccc4c(c3)OCO4)cc(C(F)(F)F)n2)cc1	3%	-20%	?	-12	9	8
Cc1ccc(S(=O)(=O)N2CCC(n3c(C)nc4cccnc43)CC2)c(C)c1	8%	6.5µM*	7.3µM*	nt	nt	nt
CC(C)NS(=O)(=O)c1ccc(OCC(=O)N2CCN(c3cccc(Cl)c3)CC2)cc1	-6%	15µM*	23µM*	nt	nt	nt
CN(c1ccc(C(=O)Nc2cccnc2)cc1)S(=O)(=O)c1ccc(Cl)cc1	3%	?	?	i	-1	0
Cc1ccc(C(=O)NC(=S)Nc2ccc3c(c2)OCCO3)c(C)c1	3%	?	?	-7	-22	-14
COC(=O)c1sc(NC(=O)CC(C)C)c(C(=O)OC)c1C	3%	-19%	?	-3	0	4
COc1cccc(-c2nc(CS(=O)(=O)CC(=O)N3CCN(C4CCCCC4)CC3)c(C)o2)c1	3%	-29%	-30%	-17	0	-6
O=C(N/N=C/c1cc(Br)cs1)C(O)c1ccccc1 (stereo not given)	nt	2%	-23%	-10	-14	-1
CCc1ccc(NC(=O)N2CCOc3ccc(Cl)cc32)cc1	4%	-19%	13µM*	nt	nt	nt
COc1ccc(/C=C2\CCc3c2nc2ccccc2c3C(=O)O)cc1OC	-12%	-19%	-25%	0	?	nt
Cc1ccc(NC(=O)CNc2cccc(S(=O)(=O)N3CCCC3)c2)cc1F	0%	-20%	?	-67*	-11	4
Cc1cccc(NC(=O)CN2C(=O)N/C(=C/c3cc(C)n(C(C)C)c3C)C2=O)c1	8%	?	?	13	-10	0
CN1CCN(Cc2ccc(OCc3ccccc3)cc2)CC1	-2%	-24%	-9%	-13	-2	0
CN(C)C(=O)CCc1ccc2c3c([nH]c2c1)[C@]1(C)[C@@H](C(=O)N2CCCCC2)C[C@H](CC(=O)NCc2ccco2)C(=O)N1CC3	0%[56.1 µM]	14%	2%	1	7	0
COc1cc(S(=O)(=O)Nc2cccc(C)c2)ccc1NC(=O)c1cccnc1	0%	?	15µM*	0	2	-5
CCOC(=O)c1sc(NC(=O)CC(C)c2ccccc2)nc1C (stereo not given)	6%	13µM*	3.7µM*	14	6	0
N=c1c2c(n(Cc3ccc(F)cc3)c3c1CCC3)CCCC2	1%	0.82µM*	1µM*	0	8	nt
O=C(CN1CCOCC1)N/N=C/c1c(O)ccc2ccccc12	nt	7.3µM*	9.2µM*	60	-95*	-93*
CN(Cc1ccccc1)S(=O)(=O)c1ccc(NC(=O)C2CCCO2)cc1 (stereo not given)	1%	?	?	9	-1	9
O=C(Cc1ccc(Cl)cc1)N/N=C/c1c(Cl)cccc1Cl	2%	-20%	?	14	-5	1
COc1ccc(Nc2nc(-c3cccs3)cs2)c(OC)c1	5%	-16%	-1%	-21	-14	-5
O=C(Nc1ccc(F)cc1)c1cccnc1	3%	9.2µM*	?	0	3	4
C[C@@H]1CCCCO[C@H](CN(C)Cc2ccc3c(c2)OCO3)[C@@H](C)CN([C@H](C)CO)C(=O)c2cc(NC(=O)c3ccccc3)ccc2O1	nt	21µM*	15µM*	?	-7	4
CC(C)C[C@@H](CN1CCCC1CN1C(=S)NC[C@@H]1Cc1ccccc1)N1C[C@H](Cc2ccccc2)N(CCc2ccccc2)C1=S (stereo not given in full)	nt	?	9.2µM*	11	11	-5
SMILES	TDP1 inh	DT40 TDP1 CPT	TDP1 cell noCPT	IL-1B inflam inh	Six1-Eya2 inh	CtBP-E1A blk
CC(/C=N/NC(=O)c1cc(-c2ccc(Cl)cc2)nc2ccccc12)=C\c1ccco1	8%	2.9µM*	3.3µM*	3	-19	-18
CC1CN(C(=O)N2CCC(C(=O)NC3CCCCCC3)CC2)c2cc(Cl)ccc2O1 (stereo not given)	1%	15µM*	18µM*	nt	nt	nt
CCCCN1C(=O)C(=O)N(CC(=O)c2ccc3c(c2)OCO3)C1=O	1%	1%	-4%	9	0	-16
CCOC(=O)[C@]12CCCC=C1N(Cc1ccc3c(c1)OCO3)C(=O)[C@H](CC(=O)NCCCCc1ccccc1)C2	nt	?	21µM*	-63*	1	-6
CCCCCNC(=O)C(c1ccccc1F)n1c(=O)c(-c2ccco2)nc2ccccc21 (stereo not given)	nt	?	?	-5	-2	-13
Cc1cc(C)cc(OC(=O)CN2C(=O)c3ccccc3C2=O)c1	nt	15%	2%	-4	-1	-3
COc1ccc(S(=O)(=O)N(C)c2ccc(C(=O)N3CCN(c4ccccc4)CC3)cc2)cc1OC	4%	15µM*	16µM*	-26	-12	-14
C=CCn1c(C)cc(C(=O)Cn2ncc(Cl)c(Cl)c2=O)c1C	-3%	5.8µM*	4.1µM*	-102*	-19	-1
CC(=O)N(CCC(c1ccccc1)c1ccco1)Cc1cccs1 (stereo not given)	-4%	15µM*	?	-20	-3	-6
CC(C)=CCC12Oc3cc(O)ccc3C1(O)Oc1cc3c(c(O)c1C2=O)C=CC(C)(C)O3 (stereo not given)	nt	26µM*	?	-1	-7	-8
CCCCN(C(=O)CSc1nnc(Nc2ccccc2)s1)c1c(N)n(CCC)c(=O)[nH]c1=O	2%	0%	9%	20	4	nt
C=CCC[C@H](Cc1ccc(F)cc1)C(=O)OC[C@@H](C)NC(=O)[C@@H](CC=C)CC(=O)N[C@H](CO)Cc1ccccc1	3%	?	?	-3	15	-15
CCOC(=O)c1cc(C)n(-c2ccc(OC)c(OC)c2)c1C	9%	?	18µM*	7	-28	-10
COCC1CCN(C(=O)c2cc(COc3ccc(-n4cncn4)cc3)on2)CC1	2%	?	-19%	26	16	1
